PubChem BioAssay (NCATS)
Inconclusive results are not listed. Values without a mark were called inactive. Activity calls are given as the source filed them. The call rests on the fitted dose curve; in most records, active means well fitted cell-killing curve with a large enough effect; inconclusive means small, poorly fitted or top-dose-only effect; inactive means flat fitted curve, though single readings scatter.

What was measured:
[1] = Cellular viability qHTS for adrenocortical cancer (ACC) cell line SW-13 (AID 1963989); settings: SW-13 ACC cells viability, CellTiter-Glo, 48 h; activity (max response): active compounds read low;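 further: cells grown in serum-free medium with ITS supplement; on the % scale 0 is the no-effect control and ±100 the full control effect; nearly all actives have a fitted effect of over 65% in size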
Summary of the method: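 Viability was read as CellTiter-Glo luminescence after 48 h compound treatment (up to 46 uM final) of SW-13 cells grown serum-free; titration curves were fit with a four-parameter logistic model to give IC50 and efficacy.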

[2] = Cellular viability qHTS for adrenocortical cancer (ACC) cell line NCI-H295R (AID 1963990); further: nearly all actives have a fitted effect of over 60% in size; further: potency means the concentration at half of the fitted maximal effect
Summary of the method: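 CellTiter-Glo ATP luminescence, read 48 h after compound addition, measured viability of NCI-H295R adrenocortical cells grown serum-free with ITS. Final concentrations spanned up to 46 uM. Data normalized to DMSO and doxorubicin, fitted for IC50 and maximal response.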

| SMILES | activity (max response) [1] | Potency [2] |
| --- | --- | --- |
| O=C(Nc1ccc(Br)cc1)c1cc(Br)cc(Br)c1O | -19.7% | 10.3 µM (active) |
| Cc1c(Cl)c(=O)oc2cc(OP(=O)(OCCCl)OCCCl)ccc12 | -15.3% | inactive |
| CN(C)C(=S)SSC(=S)N(C)C | – | 25.9 µM (active) |
| CCCOC(=O)Cc1ccc(OCC(=O)N(CC)CC)c(OC)c1 | 10.7% | inactive |
| O=c1oc2ccccc2c(O)c1C(CC(O)c1ccc(-c2ccc(Br)cc2)cc1)c1ccccc1 (configuration not stated) | – | 18.4 µM (active) |
| CCOC(=O)c1cncn1C(C)c1ccccc1 (configuration not stated) | 4.76% | inactive |
| O=C1C(I)=CC(=C(c2cc(I)c(O)c(I)c2)c2ccccc2C(=O)O)C=C1I | – | 20.6 µM (active) |
| CCOC(=O)C(c1c(O)c2ccccc2oc1=O)c1c(O)c2ccccc2oc1=O | 16.4% | inactive |
| CC(C)=CCN1CC[C@@]2(C)c3cc(O)ccc3C[C@@H]1[C@@H]2C | – | 31.6 µM (active) |
| CCC(=O)C(CCN(C)C)(c1ccccc1)c1ccccc1 | -1.08% | inactive |
| COC(=O)c1cncn1C(C)c1ccccc1 (configuration not stated) | -8.99% | inactive |
| C[C@]12CC[C@H]3[C@@H](CCC4=CC(=O)CC[C@@H]43)[C@@H]1CC[C@@H]2O | 5.27% | inactive |
| O=c1[nH]c2ccccc2n1C1CCN(CCCC(c2ccc(F)cc2)c2ccc(F)cc2)CC1 | – | 23.1 µM (active) |
| C[C@@H]1CC2=CC(=O)CC[C@@H]2[C@H]2CC[C@@]3(C)[C@@H](CC[C@]3(C)O)[C@@H]21 | – | inactive |
